Counter-ions that a name gives are not always drawn. ± gives the standard deviation.
Tested on: Jurkat
Assay: cell count relative to DMSO control (fraction of control); higher = more cells (less growth inhibition)
Conditions: 48 h

Row | SMILES | cell count
1 | NNCCc1ccccc1 [Phenelzine Sulfate] (concentration: 25 µM) | 0.882 ± 0.12
2 | CC(C)[C@H](N)C(=O)OCCOCn1cnc2c(=O)nc(N)[nH]c21 [Valacyclovir·HCl] (concentration: 25 µM) | 0.332 ± 0.065
3 | CC1=C(C(=O)O)N2C(=O)[C@@H](NC(=O)[C@H](N)c3ccccc3)[C@H]2SC1 [Cephalexin Monohydrate] (concentration: 25 µM) | 0.931 ± 0.068
4 | COCCOC(=O)C1=C(C)NC(C)=C(C(=O)OC(C)C)C1c1cccc([N+](=O)[O-])c1 (centres undefined) [Nimodipine] (concentration: 25 µM) | 0.628 ± 0.17
5 | CCCCN1C[C@H](O)[C@@H](O)[C@H](O)[C@H]1CO [Miglustat (N-Butyldeoxynojirimycin·HCl)] (concentration: 25 µM) | 0.81 ± 0.045
6 | CCCCCCCCCCC[C@@H](C[C@@H]1OC(=O)[C@H]1CCCCCC)OC(=O)[C@H](CC(C)C)NC=O [Orlistat (Tetrahydrolipstatin)] (concentration: 25 µM) | 0.355 ± 0.074
7 | NC(=O)N1c2ccccc2C=Cc2ccccc21 [Carbamazepine] (concentration: 25 µM) | 1.14 ± 0.065
8 | Clc1ccc(C(Cn2ccnc2)OCc2csc3c(Cl)cccc23)c(Cl)c1 (centres undefined) [Sertaconazole] (concentration: 25 µM) | 0.801 ± 0.11
9 | CC(CN1c2ccccc2Sc2ccccc21)N(C)C (centres undefined) [Promethazine·HCl] (concentration: 25 µM) | 0.717 ± 0.16
10 | CC(C)NCC(O)COc1ccc(COCCOC(C)C)cc1 (centres undefined) [Bisoprolol Fumarate] (concentration: 25 µM) | 0.732 ± 0.035
11 | NS(=O)(=O)c1cc2c(cc1Cl)NCNS2(=O)=O [Hydrochlorothiazide] (concentration: 25 µM) | 0.411 ± 0.088
12 | CCN(CC)CC#CCOC(=O)C(O)(c1ccccc1)C1CCCCC1 (centres undefined) [Oxybutynin Chloride] (concentration: 25 µM) | 0.895 ± 0.049
13 | N=C(N)N/N=C/c1c(Cl)cccc1Cl [Guanabenz Acetate] (concentration: 25 µM) | 0.34 ± 0.13
14 | CC(C)[N+]1(C)[C@@H]2CC[C@H]1CC(OC(=O)C(CO)c1ccccc1)C2 (some centres undefined) [Ipratropium·Br] (concentration: 25 µM) | 0.704 ± 0.18
15 | CCN(Cc1ccncc1)C(=O)C(CO)c1ccccc1 (centres undefined) [Tropicamide] (concentration: 25 µM) | 0.925 ± 0.05
16 | CC1(C)S[C@@H]2[C@H](NC(=O)COc3ccccc3)C(=O)N2[C@H]1C(=O)O [Penicillin V Potassium] (concentration: 25 µM) | 1.09 ± 0.09
17 | CCc1c2c(nc3ccc(OC(=O)N4CCC(N5CCCCC5)CC4)cc13)-c1cc3c(c(=O)n1C2)COC(=O)[C@]3(O)CC [Irinotecan·HCl] (concentration: 250 nM) | 0.414 ± 0.034
18 | CCCCC(=O)N(Cc1ccc(-c2ccccc2-c2nnn[nH]2)cc1)[C@H](C(=O)O)C(C)C [Valsartan] (concentration: 25 µM) | 0.976 ± 0.11
19 | C#Cc1cccc(Nc2ncnc3cc(OCCOC)c(OCCOC)cc23)c1 [Erlotinib] (concentration: 25 µM) | 0.666 ± 0.04
20 | OCCN(CCO)c1nc(N2CCCCC2)c2nc(N(CCO)CCO)nc(N3CCCCC3)c2n1 [Dipyridamole] (concentration: 25 µM) | 0.652 ± 0.1
21 | CCCC(CCC)C(=O)O [Valproate·Na] (concentration: 25 µM) | 1.01 ± 0.096
22 | O=C(C1CCCCC1)N1CC(=O)N2CCc3ccccc3C2C1 (centres undefined) [Praziquantel] (concentration: 25 µM) | 0.781 ± 0.048
23 | CN(C)CCC=C1c2ccccc2C=Cc2ccccc21 [Cyclobenzaprine·HCl] (concentration: 25 µM) | 0.631 ± 0.094
24 | COc1ccc(O)cc1 [Mequinol] (concentration: 25 µM) | 0.863 ± 0.063
25 | CC(=O)[C@H]1CC[C@H]2[C@@H]3CCC4=CC(=O)CC[C@]4(C)[C@H]3CC[C@]12C [Progesterone] (concentration: 25 µM) | 0.755 ± 0.052
26 | O=NN(CCCl)C(=O)NC1CCCCC1 [Lomustine] (concentration: 25 µM) | 0.287 ± 0.11
27 | CO[C@@]1(NC(=O)C2SC(=C(C(N)=O)C(=O)O)S2)C(=O)N2C(C(=O)O)=C(CSc3nnnn3C)CS[C@@H]21 (some centres undefined) [Cefotetan Disodium] (concentration: 25 µM) | 0.831 ± 0.075
28 | CC1(C)S[C@@H]2[C@H](NC(=O)[C@H](N)c3ccccc3)C(=O)N2[C@H]1C(=O)O [Ampicillin Trihydrate] (concentration: 25 µM) | 1.17 ± 0.068
29 | CCOC(=O)C1=C(C)NC(C)=C(C(=O)OC)C1c1cccc(Cl)c1Cl (centres undefined) [Felodipine] (concentration: 25 µM) | 0.922 ± 0.12
